This is part of a sample that, as a whole, favours compounds with a hit. Of some 79,000 tested, about 15% had one in any assay. Values without a mark were called inactive. The source made the active and inactive calls. Rule as the data show it: active = growth inhibition above about 70%; inactive = the rest.

The nature of this assay: NCI Yeast Anticancer Drug Screen. Data for the cln2 rad14 strain (AID 165).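 Also: 0% = growth equal to vehicle treated cultures.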 The settings on record: S. cerevisiae cln2 rad14 strain, at 50.0 µM, active compounds read high. The protocol: Growth inhibition of yeast strains with defined genetic alterations is measured as a screen for potential anti-cancer activity. Selected strains with alterations in DNA damage repair or cell cycle control were exposed to compounds and growth inhibition was measured relative to vehicle treated controls. The strain used in this assay is cln2 rad14
Regarding `Oc1ccccc1O`, the growth inhibition is -11.7%. The value for `O=C(O)CCCc1ccccc1` was -7.65%; that for `COC(=O)C(O)c1ccccc1` (stereo not given) was 23.7%. For the compound `CS(=O)CC1=NC(=N)N=C1CS(C)=O` (stereo not given), the growth inhibition is -22.1%. The value for `O=C(Nc1cc(-c2ccccc2)[nH]n1)c1ccc(Cl)cc1` was -1%. Under `Oc1ccc(Cc2ccccc2)c2cccnc12` stands -19.4%.

Turning to `CC(C)(C)c1cc(O)c(C(C)(C)C)cc1O`, the growth inhibition is -1.85%.

As to `C1CNC(C2=NCCN2)=N1`, the growth inhibition was -26.1%.

Take `COc1nc(N)nc2c1ncn2C1OC(CO)CC1O` (stereo not given): the growth inhibition is 10.9%. In the case of `CC1SC(N)=NC1=O` (stereo not given), the growth inhibition is -2.15%. Under `COc1cc(C(N)=O)cc(OC)c1OC` stands 4.9%; under `CCCC(=O)c1cc(C)ccc1OC`, -22.6%. On to `CCOC(=O)Nc1cc2c(c(N)n1)N=C(c1ccccc1)CO2`, for which the growth inhibition is 16.5%. Under `COc1cc(/C=N\Nc2ccccc2)ccc1OC(=O)c1ccccc1` stands 23.9%. The value for `Cc1c(C(=O)O)c(=O)n(-c2ccccc2)n1C` was 11%; that for `Cc1cc2nc(CC(=O)c3ccccc3)c(=O)[nH]c2cc1C` was 9.4%. With `CC(=O)OCCO`, the growth inhibition is -6.35%. For `O=C(NCc1ccco1)Nc1c(Cl)cc(Cl)cc1Cl`, the growth inhibition is 2.65%.

For `CSC[C@H](NC(=O)COc1cccc2cnccc12)C(=O)NC(Cc1ccccc1)C(O)C(=O)N1CSC[C@H]1C(=O)NC(C)(C)C` (stereo not given in full), the growth inhibition is 17.6%. The value for `O=c1cc2oc3cc(O)c(O)cc3c(-c3ccccc3O)c-2cc1O` was 32.3%; that for `O=C(N/N=C\c1cc(Br)cc(Br)c1O)N/N=C/c1cc(Br)cc(Br)c1O` was 21.9%; that for `O=C1Cc2cc(O)ccc2O1` was -0.85%. The value for `Cc1cc(Cc2cc(C)c(N)cc2N)c(N)cc1N` was 15.2%. Under `Oc1ccc(O)cc1` stands -22.6%; under `CC1(C)OC(=O)C(c2ccsc2)C(=O)O1`, 32.8%; under `CCCCCCCCO`, 5.5%. For the compound `O=[N+]([O-])c1ccccc1N=Nc1ccc(O)cc1O`, the growth inhibition was -23.4%. Under `c1ccc2c(c1)Sc1ccccc1S2` stands -19.6%. Consider `COc1ccc(Oc2c(I)cc(CC(NC(C)=O)C(=O)O)cc2I)cc1` (stereo not given), for which the growth inhibition is 51.5%.

For `CC(=O)OCC1=CC2OC(=O)C3=COC(OC4OC(CO)C(O)C(O)C4O)C1C32` (stereo not given), the growth inhibition is 13.4%. Under `CCOC(=O)c1[nH]c(C)c(C(=O)O)c1C` stands -24.9%; under `O=C1C=C(Nc2ccc([N+](=O)[O-])cc2)c2ccccc2C1=O`, 4.65%; under `CCCCOC(OCCCC)c1ccccc1`, -18.6%. Under `CC(=O)c1ccc(C(C)(C)C)cc1` stands 12.1%; under `COC(=O)Nc1nc2ccc(C(=O)c3ccc(F)cc3)cc2[nH]1`, -26.4%. Under `CC(=O)C1CCCCC1` stands 11.7%. Consider `COc1cccc(Sc2ccc([N+](=O)[O-])c3no[n+]([O-])c23)c1`, for which the growth inhibition is 83.3% (active). Under `N#CCc1ccc([N+](=O)[O-])cc1` stands -2.1%; under `O=C(O)CNC(=O)c1ccccc1`, -50.1%.

For the compound `O=c1c2ccccc2c(Br)c(Br)c2ccccc12`, the growth inhibition was 3.3%.
